Results filed as inconclusive are left out. The source made the active and inactive calls. Unless noted, how the calls were made is not given here.
Tests used:
[1] = qHTS profiling of the MIPE4 collection as inhibitors of Plasmodium falciparum (3D7) proliferation (AID 743344);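 further: scaled between DMSO vehicle wells and 0.29 µM artemisinin as full inhibition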; conditions: P. falciparum 3D7 in erythrocytes, SYBR Green DNA fluorescence, 72 h; at 28.5 µM unless noted
How it was run: (§1)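 Parasite DNA was quantified by SYBR Green I fluorescence (ex 485, em 535 nm) after overnight lysis in saponin/Triton buffer at room temperature. Cultures at 0.3% parasitemia and 2.5% hematocrit were first exposed to compound for 72 h at 37 C; signals were normalised to artemisinin (0.29 uM) and vehicle wells.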

[2] = qHTS profiling of the MIPE4 collection as inhibitors of Plasmodium falciparum (DD2) proliferation (Rep 2) (AID 743346); conditions: P. falciparum Dd2 in erythrocytes, SYBR Green DNA, 72 h; at 28.5 µM unless noted
How it was run: as §1

[3] = qHTS profiling of the MIPE4 collection as inhibitors of Plasmodium falciparum (HB3) proliferation (AID 743347);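 further: plate controls were DMSO vehicle wells for no effect and artemisinin wells for full effect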; conditions: P. falciparum HB3 in erythrocytes, SYBR Green DNA, 72 h; at 28.5 µM unless noted
How it was run: as §1

[4] = High-throughput drug toxicity screening in the BPDCN cell line Gen2.2 (AID 1224824); conditions: Gen2.2 BPDCN cells; at 45.8 µM (top of the series) unless noted;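 further: cells exposed to compounds for 48 h before reading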
How it was run: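 Readout is ATP luminescence from Gen2.2 cells after two days of drug exposure in serum-containing medium at 37 °C. Values express percent activity, with vehicle defining full signal and 9.2 uM bortezomib defining zero.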

[5] = High-throughput drug toxicity screening in the BPDCN cell line Cal-1 (AID 1224825); conditions: Cal-1 BPDCN cell viability, qHTS; at 45.8 µM (top of the series) unless noted
How it was run: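 Viability of the BPDCN line Cal-1 is measured as ATP-based luminescence (CellTiter-Glo) following 48 h incubation with compounds. Percent activity uses DMSO-treated wells as 100% and 9.2 uM bortezomib as 0%.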

[6] = qHTS assay for measurement of the activity of small molecule inhibitors on Zika virus induced Caspase-3 activity in human iPSC derived neural progenitor cells (hNPCs) (AID 1224857; active means well fitted curve in the direction sought with a large enough effect; an effect the other way counts as inactive or inconclusive; further: nearly all actives have a fitted effect of over 65% in size; further: potency means the concentration at half of the fitted maximal effect)
How it was run: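 In medium with heparin 2 ug/ml and cyclopamine 2 uM, hNPCs (350 cells/well) received compound for one hour and then Zika virus at 2 FFU/cell; caspase activity was measured by Caspase-Glo 3/7 luminescence 6 h post-infection.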

[7] = qHTS assay for measurement of the activity of small molecule inhibitors on Zika virus induced Caspase-3 activity in human astrocytoma cells (AID 1224859; active means well fitted curve in the direction sought with a large enough effect; an effect the other way counts as inactive or inconclusive; further: potency means the concentration at half of the fitted maximal effect)
How it was run: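 A cell-based luminescent caspase-3/7 assay used SNB-19 cells infected with ZIKV (2 FFU/cell) for 6 h following 1 h compound pretreatment.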

[8] = qHTS Screen of the MIPE 4.0 Collection Against Ewings Sarcoma (RDES) (AID 1259252; active means well fitted curve in the direction sought with a large enough effect; an effect the other way counts as inactive or inconclusive; further: nearly all actives have a fitted effect of over 35% in size; further: potency means the concentration at half of the fitted maximal effect)
How it was run: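 Here, cells in 5% FBS RPMI were exposed for two days (48 h) to compound dilutions added four hours after plating. ATP-based CellTiter-Glo luminescence measured viability, normalized to vehicle and no-cell blanks.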

[9] = qHTS profiling of the MIPE4 collection as inhibitors of Plasmodium falciparum (DD2) proliferation (AID 743345); conditions: P. falciparum Dd2 in erythrocytes, SYBR Green DNA, 72 h; at 28.5 µM unless noted
How it was run: as §1

[10] = qHTS profiling for inhibitors of Plasmodium falciparum (3D7) proliferation (AID 743322);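 further: infected erythrocytes exposed to compound for 72 h before lysis; 100% = DMSO vehicle wells and 0% = 0.29 µM artemisinin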; conditions: P. falciparum 3D7 proliferation; at 28.7 µM (top of the series) unless noted
How it was run: as §1

[11] = qHTS profiling for inhibitors of Plasmodium falciparum (DD2) proliferation (AID 743323); conditions: lower = more inhibition; at 28.7 µM (top of the series) unless noted
How it was run: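 1536-well qHTS; infected RBCs 0.3% parasitemia/2.5% Hct final; cpd 72 h 37 C 5% CO2; lysis buffer + SYBR Green I, o/n RT dark; FI 485/535; norm. to 0.29 uM artemisinin and DMSO, plate-stack corrected.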

[12] = qHTS profiling for inhibitors of Plasmodium falciparum (HB3) proliferation (AID 743324; active means well fitted curve in the direction sought with a large enough effect; an effect the other way counts as inactive or inconclusive;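 further: 100% = DMSO vehicle wells and 0% = artemisinin-treated control wells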); conditions: Plasmodium falciparum HB3 blood-stage proliferation; at 28.7 µM (top of the series) unless noted
How it was run: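 SYBR Green fluorescence (485 ex/535 em) of lysed cultures, incubated overnight at room temperature in the dark, quantifies parasite DNA. Infected erythrocytes at 0.3% parasitemia and 2.5% hematocrit were exposed 72 h; values normalized to DMSO and 0.29 uM artemisinin controls.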

[13] = qHTS Assay for Identifying Gametocytocidal Compounds (AID 743244; active means well fitted curve in the direction sought with a large enough effect; an effect the other way counts as inactive or inconclusive;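 further: on the % scale 0 is the no-effect control and ±100 the full control effect; actives lower the fluorescent signal which means gametocytes are killed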); conditions: P. falciparum 3D7 stage III-V gametocytes, alamarBlue, 72 h; max response: stronger effect = lower value
How it was run: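 In this qHTS viability screen, late-stage 3D7 gametocytes are incubated with compound for 72 h, then with alamarBlue for 24 h; reduced resorufin fluorescence marks killing.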

SMILES | parasite growth, % of DMSO control [1] [%] | parasite growth, % of control (lower = inhibition) [2] [%] | growth, % of control [3] [%] | cell viability, % of control (lower = more cytotoxic) [4] [%] | viability (% of control) [5] [%] | Potency [6] | Potency [7] | Potency [8] | parasite growth remaining, % of DMSO control (lower = more inhibition) [9] [%] | remaining parasite growth % (stronger effect = lower value) [10] [%] | activity, percent of control [11] [%] | remaining proliferation (% of control), lower = more inhibition [12] [%] | max response [13]
C=CC[N+]1([C@H]2C[C@H]3[C@@H]4CC[C@H]5C[C@H](O)[C@@H](N6CCOCC6)C[C@]5(C)[C@@H]4CC[C@]3(C)[C@H]2OC(C)=O)CCCC1 | 31.1 | 21.1 | 40.8 | 168 | 116 | inactive | inactive | inactive |  |  |  |  | 
COc1ccc2cc1Oc1ccc(cc1)C[C@H]1c3cc(c(OC)cc3CCN1C)Oc1c(OC)c(OC)cc3c1[C@H](C2)N(C)CC3 |  |  | 13.9 | 146 | 94.6 | inactive | inactive | 20.9 µM (active) |  |  |  |  | 
C[C@@]1(c2cc(-c3cncnc3)c(F)cc2F)CCSC(N)=N1 |  | 28.2 | 14 | 9.95 | 13.1 | inactive | inactive | inactive | 44.7 |  |  |  | 
CCC(=C(c1ccc(O)cc1)c1ccc(OCCNC)cc1)c1ccccc1 | 5.26 | 13.1 | 3.87 | 16.9 | 4.15 | inactive | inactive |  |  |  |  |  | 
COc1c(C)c2c(c(O)c1CC=C(C)CCC(=O)OCCN1CCOCC1)C(=O)OC2 | 16.6 | 15.1 | 9.76 | 164 | 13.5 | inactive | inactive |  | 18.6 |  |  |  | 
CC1(C)CC(=O)c2c(C(F)(F)F)nn(-c3ccc(C(N)=O)c(NC4CCC(O)CC4)c3)c2C1 (configuration not stated) |  | 13 | 3.53 | 8.13 | 13.5 | inactive | inactive |  | 8.63 |  |  |  | 
CON(C)C(=O)N1N=C(c2cc(F)ccc2F)S[C@]1(CCCN)c1ccccc1 | 13.1 | 18.3 | 8.3 | 16.8 | 7.01 | inactive | inactive |  | 10.1 |  |  |  | 
CC(C)CNc1ccnc(NCc2csc(-c3ccccc3)n2)n1 | 7.23 | 25 | 10.6 | 74.3 | 5.31 | inactive | inactive |  | 31.7 | 3.03 | 6.76 | -0.95 | 
CCN(CCO)CCCOc1ccc2c(Nc3cc(CC(=O)Nc4cccc(F)c4)[nH]n3)ncnc2c1 | 9.18 | 17.8 | 6.77 | 90.4 | 15.3 | inactive | inactive |  | 11.6 |  |  |  | 
C[C@@H](O[C@H]1OCCN(Cc2n[nH]c(=O)[nH]2)[C@@H]1c1ccc(F)cc1)c1cc(C(F)(F)F)cc(C(F)(F)F)c1 | 26.5 | 66.5 | 34.2 | 39.1 | 16.1 | 8.33 µM (active) | inactive |  | 52.9 | 16.5 | 26.1 | 9.06 | 
Cc1ccc(C2=Nc3ccc(Cl)cc3OC2)cc1 | 30.3 | 26.5 | 55.7 | 73.9 | 85 | inactive | inactive |  | 94.3 |  |  |  | 
O=C1NC(=O)C(=Cc2ccc(-c3ccc(F)cc3O)o2)S1 | 34.3 | 61.3 | 34.2 | 31.9 | 92.1 | 16.6 µM (active) | 14.8 µM (active) |  | 71.3 |  |  |  | 
CC(C)C[C@H](NC(=O)c1cc2ccccc2s1)C(=O)N1CCN(C(=O)[C@H](CO)NS(=O)(=O)c2ccc(Cl)cc2Cl)CC1 | 11.1 | 20.2 | 10.7 | 29.4 | 67 | inactive | inactive |  | 47.5 | 17.9 | 27.2 | 5.88 | 4.85% (inactive)
Cc1cnc(Nc2cccc(CN3CCOCC3)c2)nc1Nc1cccc(S(=O)(=O)NC(C)(C)C)c1 | 4.05 | 17.3 | 7.02 | 14 | 3.36 | inactive | inactive |  | 8.36 |  |  |  | 
COc1ccc(Cn2ccc3ccc(C(=O)NO)cc32)cc1 |  | 8.17 | 3.68 | 250 | 19.7 | inactive | inactive |  | 13.4 |  |  |  | 
COc1cc([C@H]2Oc3cc([C@H]4Oc5cc(O)cc(O)c5C(=O)[C@H]4O)ccc3O[C@H]2CO)ccc1O | 7.9 | 16.1 | 12.9 | 181 | 85.4 | inactive | inactive |  | 18.5 |  |  |  | 
COc1ccnc(CS(=O)c2nc3ccc(OC(F)F)cc3[nH]2)c1OC (configuration not stated) | 58.5 | 99 | 91 | 282 | 108 | inactive | inactive |  | 95.8 |  |  |  | 7.9% (inactive)
CN(C)S(=O)(=O)c1ccc2c(c1)C(=Cc1cc3c([nH]1)CCCC3)C(=O)N2 |  | 30 | 8.5 | 119 | 35.3 | inactive | inactive |  | 22.5 |  |  |  | 
COc1nccc(-c2c(-c3ccc(F)cc3)ncn2C2CCC(O)CC2)n1 (configuration not stated) | 42.3 | 52.5 | 28.5 | 192 | 43.4 | inactive | inactive |  |  |  |  |  | 
Cc1ccccc1-n1c(Cn2nc(-c3cccc(O)c3)c3c(N)ncnc32)nc2cccc(C)c2c1=O | 6.67 | 15 | 9.11 | 5.88 | 10.5 | inactive | inactive |  | 8.31 |  |  |  | 
CN1c2ccccc2C(=O)N2CCc3c([nH]c4ccccc34)C21 (configuration not stated) | 94.3 | 90.2 | 55 | 54.1 | 97 | inactive | inactive |  | 103 |  |  |  | 

From PubChem BioAssay (NCATS)
